Source: PubChem (Paczesny and Yang Labs, IUPUI and University of Michigan)
The entries come from a sample that favours hits as a whole.
ST2 inh = IL1RL1 inhibition; AID 1259354; hit rate 2.3% among 78,000; AlphaLISA ST2-Fc/biotin-IL-33 interaction, 1 h; inhibition, % for hits at 17 µM; Q01638; in the data active = inhibition above about 30%
Target sequence (Q01638 whole entry, looked up): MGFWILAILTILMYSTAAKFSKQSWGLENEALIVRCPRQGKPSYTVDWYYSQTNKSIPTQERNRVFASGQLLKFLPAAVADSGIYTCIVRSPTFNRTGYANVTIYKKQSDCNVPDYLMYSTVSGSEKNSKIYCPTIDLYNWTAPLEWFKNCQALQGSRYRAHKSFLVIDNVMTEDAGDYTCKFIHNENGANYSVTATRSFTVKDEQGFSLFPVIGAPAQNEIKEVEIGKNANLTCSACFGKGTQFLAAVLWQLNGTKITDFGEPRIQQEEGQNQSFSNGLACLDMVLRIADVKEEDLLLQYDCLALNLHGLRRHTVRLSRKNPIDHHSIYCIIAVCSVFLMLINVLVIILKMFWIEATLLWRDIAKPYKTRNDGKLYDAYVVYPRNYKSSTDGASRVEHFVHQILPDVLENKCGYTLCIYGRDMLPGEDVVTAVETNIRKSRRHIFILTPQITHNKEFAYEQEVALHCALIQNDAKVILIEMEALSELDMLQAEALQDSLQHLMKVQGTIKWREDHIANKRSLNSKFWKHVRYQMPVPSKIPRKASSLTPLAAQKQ
Large screens that a line does not name were inactive.

COc1ccc(C(=O)c2oc3ccccc3c2NC(=O)c2ccco2)cc1	ST2 inh 31%
Cc1ccc(C(=O)Nc2c3c(nn2-c2cc(C)cc(C)c2)CSC3)cc1	none
CC(C)(C)NS(=O)(=O)Nc1ccccc1	none
Cc1ccc(C(=O)Cn2c(C)csc2=Nc2ccccc2)cc1	ST2 inh 41%
Cc1occc1C(=O)NC1CCCc2nc(N3CCC(CO)CC3)ncc21 (stereo not given)	none
C[C@@H]1O[C@@H](O[C@@H]2[C@@H](O)[C@H](OCCc3ccc(O)c(O)c3)O[C@H](CO[C@@H]3OC[C@](O)(CO)[C@H]3O)[C@H]2OC(=O)/C=C/c2ccc(O)c(O)c2)[C@H](O)[C@H](O)[C@H]1O	none
CCOC(=O)C1C(=O)C=C(c2cccs2)CC1c1ccc(OC)c(OC)c1 (stereo not given)	none
COc1ccc(C2=Cc3cc(OC)c(OC)cc3/C(=C/c3ccccc3)O2)cc1	none
Cc1[nH]n(-c2ccccc2)c(=O)c1C=Nc1cccc(N)c1	none
COc1cccc(Cn2c(CNS(=O)(=O)c3ccc(CC(C)C)cc3)nc3cccnc32)c1	none
CSCCOC(=O)C1=C(C)NC(=O)NC1c1ccc(OCc2ccccc2)cc1 (stereo not given)	none
O=C(CS(=O)(=O)c1cn(Cc2cccc(F)c2)c2ccccc12)NC1CCCCC1	none
O=C(c1n[nH]c2c1CCC2)N1CCC2(CC1)C(=O)Nc1ccccc12	none
CCOc1ccc(S(=O)(=O)N2CCN(c3ccccc3OCC)CC2)cc1	none
COc1ccc(S(=O)(=O)N2Cc3ccccc3CC2C(=O)NC(C)(C)C#N)cc1 (stereo not given)	none
O=C(CN1C(=O)CNC1=O)N1CCC2(CC1)C(=O)Nc1ccccc12	none
CCCCOc1ccc(S(=O)(=O)N2CCSC2c2ccc(OC)c([N+](=O)[O-])c2)cc1 (stereo not given)	none
CCCc1cc(=O)[nH]c(SCC(=O)Nc2ccccc2C(F)(F)F)n1	none
O=C(Nc1cc(Cl)ccc1Cl)c1cnc2n(c1=O)CCS2	none
CC(=O)Nc1ccc(NC(=O)c2cc(I)ccc2Cl)cc1	none
Cc1cccc2oc(-c3ccc(N=Cc4cccc([N+](=O)[O-])c4O)cc3)nc12	none
Cc1nc2nc(SCC(=O)NC3CC3)nn2c(C)c1Cc1ccccc1	none
Brc1ccccc1CN1CCc2ccccc2C1	none
Cc1ccc(C(=O)N2CCC(C(Cc3ccc(F)cc3F)N(C)C(=O)c3cccnc3)CC2)cc1C (stereo not given)	none
CC(C)c1cc(C2CCN(C(=O)Cn3nc4ccccc4n3)CC2)[nH]n1	none
OC1(c2ccccc2)CCN(Cc2cnc3c(-c4ccccc4)cnn3c2)CC1	ST2 inh 33%
O=C(O)c1cccc(NC(=O)c2cccc(Br)c2)c1	none
Cc1ccc(NC(=O)CC2SC(=Nc3ccccc3)NC2=O)c(C)c1 (stereo not given)	none
O=C1S/C(=C\c2ccccc2Cl)C(=O)N1c1ccc(O)cc1	ST2 inh 38%
CCOc1ccc(/C=C2\C(=O)NN(c3cccc(Br)c3)C2=O)cc1OCC	none
Cc1cc(C)cc(NC(=O)CC(=O)NCc2ccccc2)c1	none
Cc1ccc(NC(=O)C2CCCCC2)cc1OCc1cc(=O)n2cccc(C)c2n1	none
Cc1cc(Nc2ccccc2)nc(Nc2ccc(NC(=O)C3CCCCC3)cc2)n1	none
Cc1c(Cl)c(C)c([N+](=O)[O-])c(O)c1C=Nc1ccc(C(=O)O)cc1	none
O=C(Nc1ccc([N+](=O)[O-])cc1)c1cc2ccccc2o1	none
COc1cccc(OC)c1OC	none
Cc1cc(C)n(CC(O)Cn2c(C)c(C)c3ccccc32)n1 (stereo not given)	none
C=CCN1C(=Nc2cccnc2)SCC1(O)c1ccc(OC)cc1 (stereo not given)	ST2 inh 61%
Cc1nc2c(ccc3nc(NC(=O)CCOc4ccccc4)sc32)s1	none
COc1ccc2nc(NC(=O)/C=C/c3ccc([N+](=O)[O-])cc3)sc2c1	ST2 inh 31%
COc1cccc2c1OCCCN(Cc1cc(C#CCO)cs1)C2	none
O=C(CS(=O)(=O)c1cccc2nsnc12)Nc1ccccc1Br	none
CC1=C(C(=O)Nc2ccc(C)cn2)C(c2ccc([N+](=O)[O-])cc2)C2=C(CC(C)(C)CC2=O)N1 (stereo not given)	none
CC1=C(C(N)=O)C(c2ccc3c(c2)OCO3)n2ncnc2N1 (stereo not given)	none
Cc1ccc2cc(C3(O)CCN(C(=O)COc4cccnc4)CC3)ccc2n1	none
COc1cc(C2C3=C(CCCC3=O)NC3=C2C(=O)c2ccccc23)ccc1O (stereo not given)	none
O=C(Nc1ccc(F)cc1F)c1cccc(Br)c1	none
O=C1C(Nc2ccccc2)=CC(c2ccccc2[N+](=O)[O-])N1c1ccccc1 (stereo not given)	ST2 inh 30.0%
O=c1oc(-c2ccccc2Cl)nc2ccc(Br)cc12	none
CC1=NN(c2cccc(Cl)c2)C(=O)/C1=C\c1ccc(C)cc1	ST2 inh 30%
COc1ccc(OC)c(/C=C2\C(=O)Nc3ccc(Br)cc32)c1	ST2 inh 35.0%
O=C(Nc1cccc2nsnc12)c1ccc(-c2ccc(Br)cc2)o1	ST2 inh 31%
Cc1ccc2c3c(c(N)c(=O)[nH]c13)-c1ccccc1C2=O	ST2 inh 51%
O=C(O)c1cc(-c2cc(C(=O)O)c3ccccc3n2)nc2ccccc12	none
